Common to all, as to experiment: DAPPL (digital affinity profiling via proximity ligation, sequencing); 10 mM Tris-HCl pH 7.5, 50 mM NaCl, 1 mM DTT, 4% glycerol, room temperature, 30 min; GST-TFs on glutathione beads, 16-mer random dsDNA library, 0.1% formaldehyde crosslink after washing; high values mean tight binding
The target in one test is T1, FEV (Homo sapiens, UniProt Q99581 1-238).
T1 sequence: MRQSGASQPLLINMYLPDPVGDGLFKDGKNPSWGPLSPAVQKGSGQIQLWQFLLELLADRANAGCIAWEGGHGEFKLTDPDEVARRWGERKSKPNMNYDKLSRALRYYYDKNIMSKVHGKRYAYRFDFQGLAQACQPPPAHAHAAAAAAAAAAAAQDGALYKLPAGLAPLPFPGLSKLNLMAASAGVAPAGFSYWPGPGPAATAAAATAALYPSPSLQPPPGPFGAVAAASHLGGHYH
The settings on record: protein: recombinant; tags: N-terminal GST; dsDNA, one strand shown. A digest of the protocol: (§1)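 Binding signal is given per hexamer as its read frequency for a factor divided by its frequency in the tag-only sample. GST-fused human transcription factors were expressed in yeast, captured on glutathione beads, barcoded with DNA and pooled with that sample, then incubated with 200 nmole of a 16-mer random double-stranded DNA library in Tris/NaCl/DTT/glycerol buffer for 30 min at room temperature. The pools were then washed, crosslinked, proximity-ligated, amplified by PCR and sequenced on an Illumina NextSeq500.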

The next test addresses ETV5 (Homo sapiens, UniProt P41161 1-510). The settings on record: protein: recombinant; tags: N-terminal GST; dsDNA, one strand shown. In a few lines:
as §1

The target of another test is HSF1 (Homo sapiens, UniProt Q00613 1-529). The settings on record: protein: recombinant; tags: N-terminal GST; chain copies: 3; dsDNA, one strand shown. In a few lines:
as §1

The next test deals with T2, SPIC (Homo sapiens, UniProt Q8N5J4 1-248).
T2 sequence: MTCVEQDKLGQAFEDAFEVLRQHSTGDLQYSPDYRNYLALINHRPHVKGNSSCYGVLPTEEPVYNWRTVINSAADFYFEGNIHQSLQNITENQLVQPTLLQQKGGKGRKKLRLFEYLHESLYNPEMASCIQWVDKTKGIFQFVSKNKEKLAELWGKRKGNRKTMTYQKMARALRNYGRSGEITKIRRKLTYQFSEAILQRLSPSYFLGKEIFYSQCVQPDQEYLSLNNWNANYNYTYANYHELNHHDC
The settings on record: protein: recombinant; tags: N-terminal GST; dsDNA, one strand shown. In a few lines:
as §1

The target of the next test is ELF4 (Homo sapiens, UniProt Q99607 1-663). The settings on record: protein: recombinant; tags: N-terminal GST; dsDNA, one strand shown. A digest of the protocol:
as §1

A further test concerns the target T3, ELK4 (Homo sapiens, UniProt P28324-2 1-405).
T3 sequence: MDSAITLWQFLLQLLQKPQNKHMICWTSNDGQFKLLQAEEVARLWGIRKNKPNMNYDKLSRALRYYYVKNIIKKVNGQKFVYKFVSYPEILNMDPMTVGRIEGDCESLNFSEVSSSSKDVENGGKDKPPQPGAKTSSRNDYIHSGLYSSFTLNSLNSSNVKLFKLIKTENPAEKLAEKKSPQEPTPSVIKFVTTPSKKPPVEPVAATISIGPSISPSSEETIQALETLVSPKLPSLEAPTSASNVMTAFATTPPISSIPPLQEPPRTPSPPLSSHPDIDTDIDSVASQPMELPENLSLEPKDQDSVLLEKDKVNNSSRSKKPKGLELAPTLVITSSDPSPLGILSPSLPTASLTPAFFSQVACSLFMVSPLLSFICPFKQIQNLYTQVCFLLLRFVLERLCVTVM
The settings on record: protein: recombinant; tags: N-terminal GST; dsDNA, one strand shown. In a few lines: as §1

The next test concerns the target T4, ETV2 (Homo sapiens, UniProt O00321 1-342).
T4 sequence: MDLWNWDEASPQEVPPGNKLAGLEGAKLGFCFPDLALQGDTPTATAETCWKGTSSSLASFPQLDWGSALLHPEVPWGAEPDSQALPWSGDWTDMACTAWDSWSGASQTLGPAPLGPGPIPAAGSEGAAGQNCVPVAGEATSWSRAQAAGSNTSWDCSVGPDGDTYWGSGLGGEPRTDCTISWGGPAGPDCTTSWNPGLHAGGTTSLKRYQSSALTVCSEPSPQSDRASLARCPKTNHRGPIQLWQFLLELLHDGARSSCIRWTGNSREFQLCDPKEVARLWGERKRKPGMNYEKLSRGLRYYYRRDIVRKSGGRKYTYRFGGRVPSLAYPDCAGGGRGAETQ
The settings on record: protein: recombinant; tags: N-terminal GST; dsDNA, one strand shown. A digest of the protocol: as §1

The next test concerns the target T5, ELF3 (Homo sapiens, UniProt P78545 1-371).
T5 sequence: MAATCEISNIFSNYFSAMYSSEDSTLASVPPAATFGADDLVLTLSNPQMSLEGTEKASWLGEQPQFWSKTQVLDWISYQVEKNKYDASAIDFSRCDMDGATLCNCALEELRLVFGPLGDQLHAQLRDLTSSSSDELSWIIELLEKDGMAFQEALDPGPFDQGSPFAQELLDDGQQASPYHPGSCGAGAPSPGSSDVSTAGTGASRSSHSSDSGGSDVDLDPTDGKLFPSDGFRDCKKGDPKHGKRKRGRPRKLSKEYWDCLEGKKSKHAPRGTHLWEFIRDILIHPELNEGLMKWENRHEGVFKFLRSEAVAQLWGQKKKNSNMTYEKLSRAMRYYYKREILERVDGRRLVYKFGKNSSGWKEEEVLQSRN
The settings on record: protein: recombinant; tags: N-terminal GST; dsDNA, one strand shown. In a few lines:
as §1

For the next test, the target named is CRX (Homo sapiens, UniProt O43186 1-299). The settings on record: protein: recombinant; tags: N-terminal GST; dsDNA, one strand shown. In a few lines:
as §1

In another test the target is ETV1 (Homo sapiens, UniProt P50549 1-477). The settings on record: protein: recombinant; tags: N-terminal GST; dsDNA, one strand shown. In a few lines:
as §1

The target of a further test is T6, ERF (Homo sapiens, UniProt P50548 1-548).
T6 sequence: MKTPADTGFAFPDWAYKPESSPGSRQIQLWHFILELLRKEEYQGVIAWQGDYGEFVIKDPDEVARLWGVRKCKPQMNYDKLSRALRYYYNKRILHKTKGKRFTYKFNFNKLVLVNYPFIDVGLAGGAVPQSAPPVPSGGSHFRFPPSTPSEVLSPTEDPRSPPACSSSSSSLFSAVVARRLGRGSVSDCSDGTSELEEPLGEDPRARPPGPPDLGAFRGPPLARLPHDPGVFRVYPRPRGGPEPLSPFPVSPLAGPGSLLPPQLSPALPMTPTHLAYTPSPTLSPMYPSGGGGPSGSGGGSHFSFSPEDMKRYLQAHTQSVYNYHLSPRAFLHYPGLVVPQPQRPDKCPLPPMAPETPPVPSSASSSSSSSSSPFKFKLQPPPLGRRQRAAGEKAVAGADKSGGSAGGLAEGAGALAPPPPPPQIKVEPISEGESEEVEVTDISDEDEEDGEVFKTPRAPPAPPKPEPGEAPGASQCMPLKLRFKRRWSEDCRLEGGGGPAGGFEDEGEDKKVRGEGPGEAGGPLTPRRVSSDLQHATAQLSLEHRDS
The settings on record: protein: recombinant; tags: N-terminal GST; dsDNA, one strand shown. A digest of the protocol:
as §1

The next test concerns the target T7, ETV3L (Homo sapiens, UniProt Q6ZN32 1-361).
T7 sequence: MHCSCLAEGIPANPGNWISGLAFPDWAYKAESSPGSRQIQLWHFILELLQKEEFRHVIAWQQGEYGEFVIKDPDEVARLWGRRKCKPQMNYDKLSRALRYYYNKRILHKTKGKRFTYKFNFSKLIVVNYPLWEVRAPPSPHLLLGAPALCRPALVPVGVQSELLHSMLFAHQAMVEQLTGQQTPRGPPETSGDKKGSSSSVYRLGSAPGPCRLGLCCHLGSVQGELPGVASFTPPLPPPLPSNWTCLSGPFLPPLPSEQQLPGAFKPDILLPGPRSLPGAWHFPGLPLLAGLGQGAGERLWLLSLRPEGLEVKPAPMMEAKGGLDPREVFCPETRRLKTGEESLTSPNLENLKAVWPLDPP
The settings on record: protein: recombinant; tags: N-terminal GST; dsDNA, one strand shown. A digest of the protocol:
as §1

In the next test the target is T8, ETS2 (Homo sapiens, UniProt P15036 1-469).
T8 sequence: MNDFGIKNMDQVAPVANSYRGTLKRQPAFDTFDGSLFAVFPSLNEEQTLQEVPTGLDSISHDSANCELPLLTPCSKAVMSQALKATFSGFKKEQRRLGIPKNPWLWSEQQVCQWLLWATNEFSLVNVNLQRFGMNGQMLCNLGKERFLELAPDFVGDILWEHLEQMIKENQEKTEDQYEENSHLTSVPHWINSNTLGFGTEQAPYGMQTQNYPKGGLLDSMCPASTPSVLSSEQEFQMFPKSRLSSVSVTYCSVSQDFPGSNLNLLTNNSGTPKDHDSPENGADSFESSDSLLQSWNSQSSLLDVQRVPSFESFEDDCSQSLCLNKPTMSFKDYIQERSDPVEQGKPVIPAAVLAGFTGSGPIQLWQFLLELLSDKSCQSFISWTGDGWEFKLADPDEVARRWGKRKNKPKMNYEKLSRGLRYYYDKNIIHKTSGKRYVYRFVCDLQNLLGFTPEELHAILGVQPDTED
The settings on record: protein: recombinant; tags: N-terminal GST; dsDNA, one strand shown. A digest of the protocol:
as §1

For a further test, the target named is T9, SPDEF (Homo sapiens, UniProt O95238 1-335).
T9 sequence: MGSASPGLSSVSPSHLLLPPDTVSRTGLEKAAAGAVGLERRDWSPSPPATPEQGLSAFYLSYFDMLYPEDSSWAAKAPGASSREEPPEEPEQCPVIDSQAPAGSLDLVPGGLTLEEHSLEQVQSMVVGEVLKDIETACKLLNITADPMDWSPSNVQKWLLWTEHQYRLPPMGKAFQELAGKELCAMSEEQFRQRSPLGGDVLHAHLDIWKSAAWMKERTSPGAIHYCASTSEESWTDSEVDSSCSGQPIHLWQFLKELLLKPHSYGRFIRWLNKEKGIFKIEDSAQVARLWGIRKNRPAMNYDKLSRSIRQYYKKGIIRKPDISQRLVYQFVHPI
The settings on record: protein: recombinant; tags: N-terminal GST; dsDNA, one strand shown. A digest of the protocol:
as §1

A further test addresses T10, ETV7 (Homo sapiens, UniProt Q9Y603 1-341).
T10 sequence: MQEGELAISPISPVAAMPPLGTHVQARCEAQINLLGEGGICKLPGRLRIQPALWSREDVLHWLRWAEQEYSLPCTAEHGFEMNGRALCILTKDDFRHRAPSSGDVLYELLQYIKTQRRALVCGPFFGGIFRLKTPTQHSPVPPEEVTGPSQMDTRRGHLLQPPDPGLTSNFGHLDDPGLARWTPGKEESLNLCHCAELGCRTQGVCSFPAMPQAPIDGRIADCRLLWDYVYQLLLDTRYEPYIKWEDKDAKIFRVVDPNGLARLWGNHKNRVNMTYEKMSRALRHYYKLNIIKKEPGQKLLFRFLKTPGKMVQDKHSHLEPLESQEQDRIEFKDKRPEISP
The settings on record: protein: recombinant; tags: N-terminal GST; dsDNA, one strand shown. In a few lines: as §1

The target of another test is T11, ELF5 (Homo sapiens, UniProt Q9UKW6-2 1-255).
T11 sequence: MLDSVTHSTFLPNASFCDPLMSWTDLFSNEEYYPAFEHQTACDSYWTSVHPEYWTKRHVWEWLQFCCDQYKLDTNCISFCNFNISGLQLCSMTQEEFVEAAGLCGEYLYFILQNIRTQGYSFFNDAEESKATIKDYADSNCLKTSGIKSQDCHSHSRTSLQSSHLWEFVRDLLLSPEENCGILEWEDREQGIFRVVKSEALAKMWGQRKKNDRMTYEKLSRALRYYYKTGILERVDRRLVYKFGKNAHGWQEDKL
The settings on record: protein: recombinant; tags: N-terminal GST; dsDNA, one strand shown. In a few lines: as §1

The next test addresses T12, ETV3 (Homo sapiens, UniProt P41162-2 1-143).
T12 sequence: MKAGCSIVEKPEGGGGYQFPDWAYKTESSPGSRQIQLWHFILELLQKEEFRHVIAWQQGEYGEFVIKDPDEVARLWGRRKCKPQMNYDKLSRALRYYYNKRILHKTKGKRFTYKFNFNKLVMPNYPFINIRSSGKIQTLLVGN
The settings on record: protein: recombinant; tags: N-terminal GST; dsDNA, one strand shown. A digest of the protocol:
as §1

Another test addresses ETV6 (Homo sapiens, UniProt P41212 1-452). The settings on record: protein: recombinant; tags: N-terminal GST; dsDNA, one strand shown. In a few lines:
as §1

Sequence of ETV6 (P41212 whole entry): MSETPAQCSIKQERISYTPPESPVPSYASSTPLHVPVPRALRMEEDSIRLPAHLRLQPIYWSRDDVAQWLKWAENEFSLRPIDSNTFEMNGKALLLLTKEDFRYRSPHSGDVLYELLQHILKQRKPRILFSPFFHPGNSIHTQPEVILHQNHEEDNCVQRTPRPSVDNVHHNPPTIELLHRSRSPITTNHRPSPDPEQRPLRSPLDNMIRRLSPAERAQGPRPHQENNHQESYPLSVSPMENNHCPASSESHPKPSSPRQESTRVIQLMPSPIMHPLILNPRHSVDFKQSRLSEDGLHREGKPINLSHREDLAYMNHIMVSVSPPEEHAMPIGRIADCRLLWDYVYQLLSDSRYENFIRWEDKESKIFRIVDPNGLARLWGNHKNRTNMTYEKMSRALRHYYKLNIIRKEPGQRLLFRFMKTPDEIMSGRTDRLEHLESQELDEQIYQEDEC
Sequence of HSF1 (Q00613 whole entry): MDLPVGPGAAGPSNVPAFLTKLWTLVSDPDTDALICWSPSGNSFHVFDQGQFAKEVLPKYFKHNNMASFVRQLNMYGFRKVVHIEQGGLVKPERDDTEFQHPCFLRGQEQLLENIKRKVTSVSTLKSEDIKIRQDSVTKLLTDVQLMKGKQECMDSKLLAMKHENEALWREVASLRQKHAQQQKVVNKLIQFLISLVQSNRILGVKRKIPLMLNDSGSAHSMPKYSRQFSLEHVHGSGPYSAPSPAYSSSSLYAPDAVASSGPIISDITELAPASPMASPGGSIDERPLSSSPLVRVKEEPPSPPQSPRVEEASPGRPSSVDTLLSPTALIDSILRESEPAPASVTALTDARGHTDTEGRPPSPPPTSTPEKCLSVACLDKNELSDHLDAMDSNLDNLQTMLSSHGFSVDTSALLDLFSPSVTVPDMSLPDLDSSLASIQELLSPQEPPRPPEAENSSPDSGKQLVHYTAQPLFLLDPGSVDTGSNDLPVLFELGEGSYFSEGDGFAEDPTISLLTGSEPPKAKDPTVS
Sequence of ELF4 (Q99607 whole entry): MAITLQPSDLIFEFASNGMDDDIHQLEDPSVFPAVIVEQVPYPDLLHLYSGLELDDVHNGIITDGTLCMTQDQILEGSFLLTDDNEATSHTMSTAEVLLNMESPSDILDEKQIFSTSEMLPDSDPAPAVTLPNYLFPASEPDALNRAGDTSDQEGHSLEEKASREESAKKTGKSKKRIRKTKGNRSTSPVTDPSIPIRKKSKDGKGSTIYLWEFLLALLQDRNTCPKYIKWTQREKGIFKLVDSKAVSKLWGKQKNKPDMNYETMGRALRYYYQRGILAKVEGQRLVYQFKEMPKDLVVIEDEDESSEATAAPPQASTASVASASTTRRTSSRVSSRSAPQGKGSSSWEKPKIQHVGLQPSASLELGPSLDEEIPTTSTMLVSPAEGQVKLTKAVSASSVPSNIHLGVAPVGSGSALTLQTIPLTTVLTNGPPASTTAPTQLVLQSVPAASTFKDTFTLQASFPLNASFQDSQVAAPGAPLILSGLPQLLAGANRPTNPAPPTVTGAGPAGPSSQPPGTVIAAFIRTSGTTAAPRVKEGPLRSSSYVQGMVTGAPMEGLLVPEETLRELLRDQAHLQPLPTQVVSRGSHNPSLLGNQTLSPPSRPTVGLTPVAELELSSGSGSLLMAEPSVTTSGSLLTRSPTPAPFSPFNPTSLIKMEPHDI
Sequence of ETV1 (P50549 whole entry): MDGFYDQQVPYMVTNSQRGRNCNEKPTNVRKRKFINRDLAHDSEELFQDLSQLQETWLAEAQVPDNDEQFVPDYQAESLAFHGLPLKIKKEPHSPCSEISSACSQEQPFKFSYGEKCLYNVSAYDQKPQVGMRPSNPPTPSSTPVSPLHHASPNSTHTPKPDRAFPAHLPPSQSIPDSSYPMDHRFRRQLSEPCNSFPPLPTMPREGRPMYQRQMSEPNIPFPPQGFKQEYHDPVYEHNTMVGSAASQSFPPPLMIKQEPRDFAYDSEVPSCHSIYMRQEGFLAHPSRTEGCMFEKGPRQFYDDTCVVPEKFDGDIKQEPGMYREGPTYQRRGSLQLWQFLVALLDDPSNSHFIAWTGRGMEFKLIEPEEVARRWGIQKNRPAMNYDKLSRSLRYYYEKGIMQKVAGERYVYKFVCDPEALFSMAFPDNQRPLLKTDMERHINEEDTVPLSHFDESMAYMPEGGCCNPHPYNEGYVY
Sequence of ETV5 (P41161 whole entry): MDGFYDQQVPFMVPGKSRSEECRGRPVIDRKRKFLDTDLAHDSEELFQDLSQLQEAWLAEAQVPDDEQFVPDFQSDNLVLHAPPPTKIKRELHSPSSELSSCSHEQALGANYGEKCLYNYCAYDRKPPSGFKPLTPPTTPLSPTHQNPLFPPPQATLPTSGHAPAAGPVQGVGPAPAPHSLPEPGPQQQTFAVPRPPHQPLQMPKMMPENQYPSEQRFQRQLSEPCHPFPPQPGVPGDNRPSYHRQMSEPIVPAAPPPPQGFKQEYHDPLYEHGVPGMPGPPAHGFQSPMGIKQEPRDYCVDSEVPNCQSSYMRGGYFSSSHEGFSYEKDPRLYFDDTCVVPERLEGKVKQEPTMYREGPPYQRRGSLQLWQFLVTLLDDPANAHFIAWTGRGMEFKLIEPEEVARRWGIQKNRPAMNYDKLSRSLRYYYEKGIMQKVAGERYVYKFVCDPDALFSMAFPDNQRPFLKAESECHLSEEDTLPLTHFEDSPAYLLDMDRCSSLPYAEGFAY
Sequence of CRX (O43186 whole entry): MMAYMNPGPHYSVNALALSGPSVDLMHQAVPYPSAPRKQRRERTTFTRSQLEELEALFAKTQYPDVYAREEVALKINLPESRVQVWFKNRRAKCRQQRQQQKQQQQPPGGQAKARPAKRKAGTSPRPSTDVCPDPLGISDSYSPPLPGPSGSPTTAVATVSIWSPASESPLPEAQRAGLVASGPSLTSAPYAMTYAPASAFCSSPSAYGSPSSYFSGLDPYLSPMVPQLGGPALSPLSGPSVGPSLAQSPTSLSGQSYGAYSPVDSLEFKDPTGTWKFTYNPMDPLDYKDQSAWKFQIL

For TACCTA, the binding signal was 1.2 fold enrichment (6-mer frequency, TF over GST control) with FEV; 1.31 fold enrichment (6-mer frequency, TF over GST control) in the test with ETV5; 1.28 fold enrichment (6-mer frequency, TF over GST control) in the test with HSF1; 1.19 fold enrichment (6-mer frequency, TF over GST control) with SPIC; 1.3 fold enrichment (6-mer frequency, TF over GST control) in the test with ELF4; 1.35 fold enrichment (6-mer frequency, TF over GST control) in the test with ELK4. In addition, the binding signal with ETV2 was 1.21 fold enrichment (6-mer frequency, TF over GST control); in the test with ELF3, 1.3 fold enrichment (6-mer frequency, TF over GST control); in the test with CRX, 1.55 fold enrichment (6-mer frequency, TF over GST control); with ETV1 it was 1.34 fold enrichment (6-mer frequency, TF over GST control); with ERF, 1.25 fold enrichment (6-mer frequency, TF over GST control); with ETV3L, 1.28 fold enrichment (6-mer frequency, TF over GST control). For the same sequence, the binding signal with ETS2 is 1.31 fold enrichment (6-mer frequency, TF over GST control); with SPDEF, 1.19 fold enrichment (6-mer frequency, TF over GST control); in the test with ETV7, 1.27 fold enrichment (6-mer frequency, TF over GST control); with ELF5 it was 1.23 fold enrichment (6-mer frequency, TF over GST control); in the test with ETV3, 1.2 fold enrichment (6-mer frequency, TF over GST control); with ETV6 it was 1.29 fold enrichment (6-mer frequency, TF over GST control).
